Assay results taken from PubChem BioAssay (Tox21).
Inconclusive results are not listed. Where a call stands in place of a potency, no number is given. Active and inactive are the calls of the source. Unless noted, the call rests on the fitted dose curve; in most records, active means well fitted curve in the direction sought with a large enough effect in the repeat runs; inconclusive means weak or mixed curves; inactive means no such curve, though single readings can be large; an effect the other way counts as inactive or inconclusive.

Key:
[1] = target: Estrogen receptor beta (Homo sapiens) (UniProt Q92731); assay: qHTS assay to identify small molecule agonists of the estrogen receptor beta (ER-beta) signaling pathway (AID 1259377; active means well fitted activation curve with a large enough effect in the signal ratio in the repeat runs, not every such curve was filed as active; the % refers to the signal ratio)
Sequence of Estrogen receptor beta (Homo sapiens) (Q92731 whole entry, looked up): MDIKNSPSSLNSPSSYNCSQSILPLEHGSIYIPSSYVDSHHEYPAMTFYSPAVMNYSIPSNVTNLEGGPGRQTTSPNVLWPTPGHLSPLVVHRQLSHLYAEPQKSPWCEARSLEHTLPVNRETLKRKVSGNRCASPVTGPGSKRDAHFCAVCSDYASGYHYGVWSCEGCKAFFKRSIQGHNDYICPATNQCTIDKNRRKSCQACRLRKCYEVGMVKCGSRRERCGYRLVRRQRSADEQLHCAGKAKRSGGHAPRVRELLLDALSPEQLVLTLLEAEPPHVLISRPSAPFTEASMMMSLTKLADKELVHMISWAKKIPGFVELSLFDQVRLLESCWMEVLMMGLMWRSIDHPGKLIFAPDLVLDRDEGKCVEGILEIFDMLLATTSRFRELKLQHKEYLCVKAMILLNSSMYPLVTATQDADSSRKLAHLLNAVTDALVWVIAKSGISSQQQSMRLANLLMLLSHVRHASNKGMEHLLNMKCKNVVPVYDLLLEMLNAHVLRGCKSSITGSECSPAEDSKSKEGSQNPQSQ
Procedure, shortened: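 Measured by fluorescence intensity from a B/G FRET beta-lactamase substrate (2 h, room temperature) in ER-beta-UAS-bla HEK293T cells treated with DMSO-dissolved compounds for 16 hr at 37C and 5% CO2.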

[2] = target: Estrogen receptor beta (Homo sapiens) (UniProt Q92731); assay: qHTS assay to identify small molecule antagonists of the estrogen receptor beta (ER-beta) signaling pathway (AID 1259378; active means well fitted inhibition curve with a large enough effect in the signal ratio in the repeat runs, not every such curve was filed as active; the % refers to the signal ratio)
Procedure, shortened: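 Antagonist mode: compounds added to beta-lactamase reporter HEK293T ER-beta-UAS cells stimulated with E2 (1nM final), 16 hr at 37C. LiveBLAzer B/G FRET substrate, 2 hours room temperature, fluorescence read-out.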

[3] = qHTS assay to identify small molecule agonists of the androgen receptor (AR) signaling pathway in the presence of an antagonist - cell viability counter screen (AID 1259379);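 further: MDA-kb2 human breast cancer cells carrying an MMTV luciferase reporter; series mostly up to about 92 µM; nearly all actives have a fitted effect of over 25% in size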
Procedure, shortened: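 Nilutamide-containing (3.0uM final) MDA-kb2 cultures, 3,000 cells/well, were treated with compounds across 15 concentrations. After 16 hr at 37C with no CO2, cell viability was determined by CellTiter-Fluor fluorescence in the luciferase assay wells.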

[4] = qHTS assay to identify small molecule agonists of the estrogen receptor beta (ER-beta) signaling pathway - cell viability counter screen (AID 1259380); further: nearly all actives have a fitted effect of over 30% in size; further: potency means the concentration at half of the fitted maximal effect
Procedure, shortened: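 Steps: plate ER-beta-UAS-bla HEK293T cells, rest 6 hr; add compounds in DMSO; incubate 16 hr at 37C, 5% CO2; add FRET substrate 2 hr; add CellTiter-Glo, wait 30 min at room temperature; read luminescence.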

[5] = qHTS assay to identify small molecule antagonists of the estrogen receptor beta (ER-beta) signaling pathway - cell viability counter screen (AID 1259382); further: nearly all actives have a fitted effect of over 55% in size; further: potency means the concentration at half of the fitted maximal effect
Procedure, shortened: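 Viability is scored by CellTiter-Glo luminescence (30 min, room temperature) in ER-beta-UAS-bla HEK293T wells already read for reporter fluorescence. Compound exposure lasts 16 hr at 37C alongside 1nM 17-beta-estradiol in charcoal-stripped serum medium.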

[6] = target: Estrogen receptor (Homo sapiens) (UniProt P03372); assay: qHTS assay to identify small molecule agonists of the estrogen receptor alpha (ER-alpha) signaling pathway in the presence of an antagonist (AID 1259383; calls by dose curve; further: top concentration of the series differs between compounds; nearly all actives have a fitted effect of over 15% in size)
Sequence of Estrogen receptor (Homo sapiens) (P03372 whole entry, looked up): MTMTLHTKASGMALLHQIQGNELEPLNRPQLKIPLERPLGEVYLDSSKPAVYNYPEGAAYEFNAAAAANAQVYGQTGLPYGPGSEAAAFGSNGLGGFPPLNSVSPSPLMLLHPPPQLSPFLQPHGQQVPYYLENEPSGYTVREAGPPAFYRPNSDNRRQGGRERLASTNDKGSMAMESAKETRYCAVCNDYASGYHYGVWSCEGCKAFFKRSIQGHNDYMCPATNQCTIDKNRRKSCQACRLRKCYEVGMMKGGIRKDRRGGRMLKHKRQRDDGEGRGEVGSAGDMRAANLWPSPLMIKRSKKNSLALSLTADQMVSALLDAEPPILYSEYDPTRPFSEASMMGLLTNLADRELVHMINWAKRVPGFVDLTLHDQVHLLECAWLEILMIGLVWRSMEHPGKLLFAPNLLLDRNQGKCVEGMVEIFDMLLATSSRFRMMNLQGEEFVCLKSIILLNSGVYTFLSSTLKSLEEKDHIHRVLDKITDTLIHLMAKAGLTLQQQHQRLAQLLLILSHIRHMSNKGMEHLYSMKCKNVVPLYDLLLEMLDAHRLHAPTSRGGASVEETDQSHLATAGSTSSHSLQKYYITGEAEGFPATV
Procedure, shortened: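 Readout was ERE-driven luciferase luminescence in VM7Luc4E2 cells, which express full-length ER-alpha endogenously. Compounds were tested at 15 concentrations for 22hr alongside 10.0nM ICI-182,780 (final concentration).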

[7] = qHTS assay to identify small molecule agonists or antagonists of the thyroid stimulating hormone receptor (TSHR) signaling pathway - wild type cell line counter screen (AID 1259384; calls by dose curve; further: potency means the concentration at half of the fitted maximal effect)
Procedure, shortened: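 Counter screen in untransfected Hek293: compounds (15-point titration, triplicate) plus phosphodiesterase inhibitor Ro20-1724 added after 18 h plating; 30 min RT. Intracellular cAMP via competitive d2/cryptate immunoassay, 1 h incubation.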

[8] = target: Thyrotropin receptor (Homo sapiens) (UniProt P16473); assay: qHTS assay to identify small molecule antagonists of the thyroid stimulating hormone receptor (TSHR) signaling pathway (AID 1259385; calls by dose curve; further: nearly all actives have a fitted effect of over 20% in size)
Sequence of Thyrotropin receptor (Homo sapiens) (P16473 whole entry, looked up): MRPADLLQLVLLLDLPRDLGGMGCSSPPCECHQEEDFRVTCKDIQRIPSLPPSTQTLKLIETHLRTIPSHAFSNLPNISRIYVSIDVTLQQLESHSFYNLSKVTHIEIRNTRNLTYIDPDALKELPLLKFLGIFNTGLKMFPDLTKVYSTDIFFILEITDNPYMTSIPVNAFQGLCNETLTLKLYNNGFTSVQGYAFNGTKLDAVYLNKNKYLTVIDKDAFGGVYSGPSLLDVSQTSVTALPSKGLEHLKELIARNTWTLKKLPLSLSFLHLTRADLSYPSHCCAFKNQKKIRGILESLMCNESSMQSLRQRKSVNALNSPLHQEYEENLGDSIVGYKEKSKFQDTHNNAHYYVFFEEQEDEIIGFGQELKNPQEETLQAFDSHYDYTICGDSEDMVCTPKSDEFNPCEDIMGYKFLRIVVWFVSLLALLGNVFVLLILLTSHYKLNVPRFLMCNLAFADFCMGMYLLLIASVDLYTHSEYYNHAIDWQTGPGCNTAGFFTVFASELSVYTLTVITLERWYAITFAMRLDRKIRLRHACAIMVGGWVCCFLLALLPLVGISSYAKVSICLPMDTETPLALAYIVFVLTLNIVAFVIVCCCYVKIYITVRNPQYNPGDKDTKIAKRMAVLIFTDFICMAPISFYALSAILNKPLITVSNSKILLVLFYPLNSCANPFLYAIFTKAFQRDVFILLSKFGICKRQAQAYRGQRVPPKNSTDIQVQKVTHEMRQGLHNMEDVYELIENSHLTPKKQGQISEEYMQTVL
Procedure, shortened: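 Antagonist mode: compound-treated TSHR-expressing HEK293 cells were stimulated with 1.5 ng/mL TSH (final) in presence of Ro20-1724 for 30 min at RT. HTRF cAMP detection after 1 h; each compound tested at 15 concentrations, triplicate.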

[9] = qHTS assay to identify small molecule agonists of the estrogen receptor alpha (ER-alpha) signaling pathway in the presence of an antagonist - cell viability counter screen (AID 1259386);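 further: series mostly up to about 92 µM; cells exposed to compounds for 22 h at 37 °C before the viability read; nearly all actives have a fitted effect of over 30% in size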
Procedure, shortened: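 In this counter screen, compound effects on VM7Luc4E2 viability were tested in the presence of the antagonist ICI-182,780 at 10.0nM final. Compounds were dosed at 15 concentrations, exposure lasted 22hr, and the CellTiter-Fluor signal was read.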

[10] = target: Progesterone receptor (Homo sapiens) (UniProt P06401); assay: qHTS assay to identify small molecule antagonists of the progesterone receptor (PR) signaling pathway (AID 1346795; active means well fitted inhibition curve with a large enough effect in the signal ratio in the repeat runs, not every such curve was filed as active; the % refers to the signal ratio; further: potency means the concentration at half of the fitted maximal effect)
Sequence of Progesterone receptor (Homo sapiens) (P06401 whole entry, looked up): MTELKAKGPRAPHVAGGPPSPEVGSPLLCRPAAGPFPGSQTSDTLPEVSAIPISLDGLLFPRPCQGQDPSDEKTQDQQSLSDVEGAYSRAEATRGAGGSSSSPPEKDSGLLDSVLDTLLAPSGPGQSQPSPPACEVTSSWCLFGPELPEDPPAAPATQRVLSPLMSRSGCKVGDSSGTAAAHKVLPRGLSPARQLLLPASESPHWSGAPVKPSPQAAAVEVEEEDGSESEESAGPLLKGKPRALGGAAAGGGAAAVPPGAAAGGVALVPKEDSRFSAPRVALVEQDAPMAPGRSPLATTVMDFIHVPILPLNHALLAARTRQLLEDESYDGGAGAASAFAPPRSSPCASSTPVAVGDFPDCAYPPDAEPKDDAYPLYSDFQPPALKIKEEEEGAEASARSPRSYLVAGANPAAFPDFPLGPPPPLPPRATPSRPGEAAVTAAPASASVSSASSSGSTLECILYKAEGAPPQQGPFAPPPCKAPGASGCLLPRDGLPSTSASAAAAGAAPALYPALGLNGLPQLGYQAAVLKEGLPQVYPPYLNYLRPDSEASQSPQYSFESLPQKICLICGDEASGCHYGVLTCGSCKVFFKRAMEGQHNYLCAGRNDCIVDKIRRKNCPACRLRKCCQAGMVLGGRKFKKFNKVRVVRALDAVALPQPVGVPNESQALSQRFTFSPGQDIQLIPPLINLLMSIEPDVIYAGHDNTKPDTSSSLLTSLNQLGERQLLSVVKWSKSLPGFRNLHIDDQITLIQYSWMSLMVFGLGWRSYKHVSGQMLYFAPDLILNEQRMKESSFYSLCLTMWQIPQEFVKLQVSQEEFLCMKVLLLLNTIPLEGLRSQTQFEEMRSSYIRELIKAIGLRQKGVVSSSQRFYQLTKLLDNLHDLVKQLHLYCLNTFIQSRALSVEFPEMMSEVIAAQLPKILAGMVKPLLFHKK
Procedure, shortened: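 After 6 hr plating at 37C in 2% stripped-serum medium, PR-UAS-bla HEK293T cells got compounds, then 1 nM R5020. Sixteen hours later, LiveBLAzer substrate was applied for 2 hr at room temperature and fluorescence was recorded.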

[11] = qHTS assay to identify small molecule antagonists of the progesterone receptor (PR) signaling pathway - cell viability counter screen (AID 1346798); further: nearly all actives have a fitted effect of over 50% in size; further: potency means the concentration at half of the fitted maximal effect
Procedure, shortened: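 Viability was determined by ATP-based luminescence (CellTiter-Glo) in PR-UAS-bla HEK293T cells cultured in 2% charcoal-stripped serum and incubated 16 hr with compounds under R5020 stimulation.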

[12] = qHTS assay to identify small molecule agonists of the progesterone receptor (PR) signaling pathway - cell viability counter screen (AID 1346799; calls by dose curve; further: nearly all actives have a fitted effect of over 45% in size; further: potency means the concentration at half of the fitted maximal effect)
Procedure, shortened: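 Viability was scored by ATP luminescence (CellTiter-Glo, 30 min, room temperature) in the same wells used for the reporter readout, after 16 hr compound exposure of PR-UAS-bla HEK293T cells.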

[13] = qHTS assay to identify small molecule antagonists of the TGF-beta/Smad signaling pathway - cell viability counter screen (AID 1346824); further: nearly all actives have a fitted effect of over 50% in size
Procedure, shortened: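 Cytotoxicity counter-screen run in the same wells as the beta-lactamase Smad reporter read: CellTiter-Glo luminescence after 30 min at room temperature. HEK 293T SBE-bla cells had 5 hr compound exposure at 37 C with TGF-beta1 (0.25 ng/mL stock).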

[14] = qHTS assay to identify small molecule agonists of the TGF-beta/Smad signaling pathway - cell viability counter screen (AID 1346829); further: top concentration of the series differs between compounds; nearly all actives have a fitted effect of over 45% in size
Procedure, shortened: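 Here the cytotoxicity of library compounds is measured in SBE-bla HEK 293T cells treated for 5 hr, using CellTiter-Glo added to wells already read for the beta-lactamase reporter.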

[15] = qHTS assay to identify small molecule agonists of the TGF-beta/Smad signaling pathway (AID 1346859; active means well fitted activation curve with a large enough effect in the signal ratio in the repeat runs, not every such curve was filed as active; the % refers to the signal ratio; further: series mostly up to about 77 µM)
Procedure, shortened: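 Dual-wavelength fluorescence (460/530 nm emission) quantified beta-lactamase expression under the Smad binding element in HEK 293T cells following 5 hr compound treatment at 37 C.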

[16] = target: Thyrotropin-releasing hormone receptor (Homo sapiens) (UniProt P34981); assay: qHTS assay to identify small molecule antagonists of the thyrotropin-releasing hormone receptor (TRHR) signaling pathway (AID 1346877; active means well fitted inhibition curve with a large enough effect in the repeat runs, not every such curve was filed as active; further: series mostly up to about 51 µM)
Sequence of Thyrotropin-releasing hormone receptor (Homo sapiens) (P34981 whole entry, looked up): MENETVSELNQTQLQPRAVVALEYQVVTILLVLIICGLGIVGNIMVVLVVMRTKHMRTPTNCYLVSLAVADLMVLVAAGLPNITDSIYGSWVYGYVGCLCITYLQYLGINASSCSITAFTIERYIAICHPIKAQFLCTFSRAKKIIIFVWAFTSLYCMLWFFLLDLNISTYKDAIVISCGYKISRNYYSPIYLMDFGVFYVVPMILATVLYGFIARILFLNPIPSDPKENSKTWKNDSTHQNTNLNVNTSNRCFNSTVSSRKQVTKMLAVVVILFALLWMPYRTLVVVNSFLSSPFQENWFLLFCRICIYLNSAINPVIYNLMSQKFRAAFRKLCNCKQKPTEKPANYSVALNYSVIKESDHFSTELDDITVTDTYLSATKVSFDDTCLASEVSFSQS
Procedure, shortened: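 Kinetic fluorescence (3 min, 1 s resolution) following stimulation with TRH at 1 nM final; HEK293 cells bearing human TRHR; 5 min compound preincubation at RT; concentration-response over 15 points, triplicates.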

[17] = target: Thyrotropin-releasing hormone receptor (Homo sapiens) (UniProt P34981); assay: qHTS assay to identify small molecule agonists of the thyrotropin-releasing hormone receptor (TRHR) signaling pathway (AID 1346891; calls by dose curve;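 further: HEK293 cells expressing TRHR with calcium dye readout; series mostly up to about 58 µM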)
Procedure, shortened: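 Kinetic fluorescence (3 min, 1 s intervals) reported intracellular calcium after compound transfer onto TRHR-Hek293 cells pre-loaded with dye for 2 h at 37 °C.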

[18] = target: Progesterone receptor (Homo sapiens) (UniProt P06401); assay: qHTS assay to identify small molecule agonists of the progesterone receptor (PR) signaling pathway (AID 1346784; calls by dose curve; further: nearly all actives have a fitted effect of over 30% in size)
Procedure, shortened: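 The screen uses PR-UAS-bla HEK 293T cells in charcoal-stripped serum (2%). Compounds are applied for 16 hr at 37C after a 6 hr pre-incubation, and reporter activity is detected with a FRET beta-lactamase substrate after 2 hr at room temperature.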

[19] = target: Androgen receptor (Homo sapiens) (UniProt P10275); assay: qHTS assay to identify small molecule agonists of the androgen receptor (AR) signaling pathway in the presence of an antagonist (AID 1259381; calls by dose curve; further: nearly all actives have a fitted effect of over 15% in size)
Sequence of Androgen receptor (Homo sapiens) (P10275 whole entry, looked up): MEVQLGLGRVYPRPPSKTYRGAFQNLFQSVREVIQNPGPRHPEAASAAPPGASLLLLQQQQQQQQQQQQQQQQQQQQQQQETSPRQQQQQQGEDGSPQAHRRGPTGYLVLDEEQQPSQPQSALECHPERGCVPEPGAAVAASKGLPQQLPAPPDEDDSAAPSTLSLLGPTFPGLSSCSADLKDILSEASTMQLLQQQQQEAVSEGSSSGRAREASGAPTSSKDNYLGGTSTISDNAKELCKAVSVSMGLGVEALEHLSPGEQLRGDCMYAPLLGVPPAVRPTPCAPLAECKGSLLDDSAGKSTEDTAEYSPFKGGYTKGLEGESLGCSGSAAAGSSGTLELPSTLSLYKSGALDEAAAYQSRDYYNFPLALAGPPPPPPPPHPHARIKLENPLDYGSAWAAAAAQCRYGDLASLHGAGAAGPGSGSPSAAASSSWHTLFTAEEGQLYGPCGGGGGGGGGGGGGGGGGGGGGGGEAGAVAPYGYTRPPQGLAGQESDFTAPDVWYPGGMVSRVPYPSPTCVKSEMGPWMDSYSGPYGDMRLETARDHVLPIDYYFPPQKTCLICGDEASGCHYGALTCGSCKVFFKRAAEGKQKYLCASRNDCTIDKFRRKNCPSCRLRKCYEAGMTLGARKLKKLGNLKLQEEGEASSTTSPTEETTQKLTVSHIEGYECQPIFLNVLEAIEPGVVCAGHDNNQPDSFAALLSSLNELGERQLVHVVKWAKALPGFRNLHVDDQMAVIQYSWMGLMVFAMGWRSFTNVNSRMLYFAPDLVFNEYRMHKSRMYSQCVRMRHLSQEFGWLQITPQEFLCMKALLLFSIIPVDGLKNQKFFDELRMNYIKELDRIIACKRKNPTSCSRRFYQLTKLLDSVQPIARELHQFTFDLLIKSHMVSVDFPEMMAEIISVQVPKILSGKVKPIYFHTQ
Procedure, shortened: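 Reporter-gene luminescence from MDA-kb2 cells exposed 16hr at 37C (0% CO2) to 15-point compound titrations with 3.0uM final nilutamide as AR antagonist.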

[20] = qHTS assay to identify small molecule antagonists of the sonic hedgehog signaling (Shh) pathway (AID 1259369; calls by dose curve; further: nearly all actives have a fitted effect of over 45% in size)
Procedure, shortened: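 Stable Gli1-Luc reporter NIH/3T3 clone; quantitative HTS in stimulated mode with conditioned medium. Luminescence measured after 24hr compound treatment at 37 C.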

SMILES	Potency [1]	Potency [2]	Potency [3]	Potency [4]	Potency [5]	Potency [6]	Potency [7]	Potency [8]	Potency [9]	Potency [10]	Potency [11]	Potency [12]	Potency [13]	Potency [14]	outcome [15]	outcome [16]	Potency [17]	outcome [18]	Potency [19]	Potency [20]
COC(=O)C(C)=O	inactive	inactive	inactive	inactive	inactive	inactive	inactive	inactive	inactive	inactive	inactive	inactive	inactive	inactive	inactive	inactive	inactive	–	–	–
CCCCOC(=O)c1ccccc1C(=O)OCC(CC)CCCC (stereo not given)	inactive	–	inactive	inactive	inactive	inactive	inactive	inactive	inactive	48.6 µM (active)	inactive	inactive	inactive	inactive	inactive	inactive	inactive	inactive	–	–
CC(=O)N(O)CCCCCNC(=O)CCC(=O)N(O)CCCCCNC(=O)CCC(=O)N(O)CCCCCN	inactive	inactive	inactive	inactive	inactive	inactive	inactive	inactive	inactive	inactive	–	inactive	inactive	inactive	inactive	inactive	inactive	inactive	inactive	–
Oc1ccc(C(O)CNCCCCCCNCC(O)c2ccc(O)c(O)c2)cc1O (stereo not given)	–	–	–	inactive	inactive	–	6.19 µM (active)	inactive	–	inactive	–	inactive	inactive	inactive	inactive	inactive	inactive	inactive	–	inactive
CC[C@H](C)[C@@H](C(=O)O)n1sc2ccccc2c1=O	–	–	inactive	54.5 µM (active)	30.6 µM (active)	inactive	inactive	inactive	inactive	inactive	30.6 µM (active)	inactive	inactive	inactive	inactive	inactive	inactive	inactive	–	–
CCCCCCCCCCCCCCCC(=O)OC/C=C(C)/C=C/C=C(C)/C=C/C1=C(C)CCCC1(C)C	–	–	inactive	inactive	inactive	–	inactive	inactive	inactive	inactive	inactive	inactive	inactive	inactive	inactive	inactive	inactive	inactive	–	–
CCCCCCCCCC(=O)OCC	–	inactive	–	inactive	inactive	inactive	–	inactive	inactive	inactive	inactive	inactive	inactive	inactive	–	–	–	inactive	–	–
CC/C(=C\C(=N/O)C(N)=O)C(C)[N+](=O)[O-] (stereo not given)	–	inactive	–	inactive	inactive	inactive	inactive	inactive	–	–	inactive	inactive	inactive	inactive	inactive	inactive	inactive	inactive	–	–
Cc1cccc(Oc2ccccc2)c1	–	–	–	9.44 µM (active)	–	inactive	–	inactive	inactive	inactive	–	–	inactive	inactive	–	inactive	inactive	inactive	–	–
CCCCCC/C=C/C=O	–	–	inactive	inactive	inactive	–	–	–	inactive	inactive	inactive	inactive	inactive	inactive	inactive	inactive	inactive	inactive	–	–
CC(C)NCC(O)c1cc(O)cc(O)c1 (stereo not given)	–	–	inactive	inactive	inactive	–	8.1 µM (active)	inactive	–	inactive	inactive	inactive	inactive	inactive	inactive	–	–	inactive	–	–
Oc1ccc2c(c1)OCO2	–	–	inactive	inactive	inactive	inactive	inactive	inactive	–	–	–	inactive	inactive	inactive	inactive	–	–	inactive	–	–
O=C(CC(=O)c1ccccc1)c1ccccc1	–	–	inactive	inactive	inactive	–	inactive	inactive	inactive	65.7 µM (active)	inactive	inactive	inactive	inactive	inactive	–	–	inactive	–	–
CCOc1ccc2[nH]cc(C(=O)NCc3ccccc3)c(=O)c2n1	–	–	inactive	inactive	inactive	inactive	–	inactive	inactive	inactive	–	–	inactive	inactive	inactive	inactive	inactive	inactive	–	–
NCCCOCCOCCOCCCN	–	–	–	15.4 µM (active)	–	inactive	inactive	inactive	–	–	9.69 µM (active)	8.63 µM (active)	inactive	inactive	–	inactive	inactive	inactive	–	–
CNCC[C@@H](Oc1ccccc1C)c1ccccc1	–	–	inactive	26.6 µM (active)	23.7 µM (active)	inactive	inactive	–	inactive	–	–	–	inactive	inactive	–	–	–	inactive	inactive	–
O=C(O)[C@@H]1[C@H]2C[C@H]3c4[nH]c5ccccc5c4CCN3C[C@@H]2CC[C@@H]1O	–	–	inactive	inactive	inactive	inactive	–	inactive	inactive	inactive	inactive	–	inactive	inactive	inactive	inactive	inactive	inactive	inactive	–
